According to PubChem BioAssay (EPA / NIEHS):
“And” between values parts separate entries of the source, which are not always exact repeats. Equal entries are not always repeated. The source made the active and inactive calls. The calls were made as follows: active = hit-call score of the fitted dose curve at least 0.9, where 1 is the maximum; inactive = score below 0.9.

read-out: CYP2E1 (gene 1571); assay: LTEA_HepaRG_CYP2E1: Life Technologies and Expression Analysis (LTEA) Assay for CYP2E1 using HepaRG (AID 2283485); conditions: mRNA level, 48 h; actives raise or lower the signal
Procedure: LTEA_HepaRG is a cell based, multiplexed-readout assay that uses HepaRG, a human liver cell line, with measurements taken at 48 hours after chemical dosing on a 96-well plate.LTEA_HepaRG_CYP2E1 is one of 102 assay component(s) measured in the LTEA HepaRG cell culture assay. It is a marker of NR mediated metabolism.Data from the assay component LTEA_HepaRG_CYP2E1 was analyzed into 1 endpoint. This assay endpoint, LTEA_HepaRG_CYP2E1, was analyzed with bidirectional fitting relative to DMSO as the negative control and baseline of activity. Using a type of inducible reporter, measures of mRNA induction for gain or loss-of-signal activity can be used to understand regulation of transcription factor activity. To generalize the intended target to other relatable targets, this assay endpoint is annotated to the cyp intended target family, where the subfamily is xenobiotic metabolism.
A total of 1060 chemcials from the ToxCast library were tested in eight-point concentration-response experiments. Cell culture and cytotoxicity assays were conducted at Thermo Fisher Scientific's Custom Services facility (Madison, WI). A single lot of human HepaRG cells (Thermo Fisher Scientific, Frederick, MD) was used for the cell culture experiments. 96-well format collagen type I coated plates of human HepaRG cells were prepared using established methods. Briefly, cryopreserved HepaRG cells were thawed, plated at a density of approximately 100,000 cells/well in HepaRG Thaw, Plate, and General Purpose media (HPRG770, Thermo Fisher Scientific), and incubated for 48 hours. 0.5% DMSO was selected as vehicle control to balance the requisite need of DMSO in HepaRG cultures to maintain differentiation (for example, baseline metabolism, proportions of hepatocytes vs. cholangiocytes), while enabling further hepatic receptor pathway activation (for example, PXR and CAR) in response to chemical exposure. 48 hours after plating, the culture medium was replaced with HepaRG Serum-Free Incudtion Media. Cells were exposed to each test chemical in duplicate and maintained in CO2 incubators for another 48 hours. Chemical plates were thawed to room temperature and 200x concentrations of treatment groups were prepared. 8-point conentration-reponse curves were made with the highest exposure at 100 uM, followed by half-log dilutions, all in 0.5% DMSO. Each test plate contained variouse controls, induction positive controls (1mM phenobarbital), cytotoxicity positive controls ([…] aflatoxin B1), vehicle controls (0.5% DMSO), and total lysis controls (0.5% DMSO). Cell morphology images were taken using an Essen IncuCyte FLR automated microscope, with six 96-well plates imaged in about 24 minutes. Images were captured and exported and JPEG files. Spent culture media was transfered to black-well plates for the LDH assay, and remaining media was sorted at -80 C for later use. Cells were treated with RLT buffer and frozen until shipped for gene expression analysis. Total RNA was isolated from the cell suspension in 75 uL of Buffer RLT (Qiagen, Germantown, MD 20874) by Quintiles/Expression Analysis (Durham, NC) using a custom isolation procedure. Total RNA from each plate well was transferred to a preamplification plate. Fluidigm's 96.96 Dynamic ArrayTM (Fluidigm, Amsterdam, the Netherlands) technology was used for gene expression analyses by quantitative reverse transcription polymerase chain reaction (qRT-PCR, performed by Quintiles/Expression Analysis, Durham, NC)89. Standard TaqManTM Assays (Applied Biosystems/ThermoFisher Scientific, Foster City, CA) were used to assess the expression of 93 genes selected based on their selectivity and sensitivity to important hepatic receptors known to be modulated by environmental chemicals; importance in human hepatocyte functionality; and hepatotoxicity. […]

SMILES | AC50 | outcome
CCCCOC(=O)[C@@H](C)Oc1ccc(Oc2ccc(C(F)(F)F)cn2)cc1 | 17 µM (active) | –
C[C@]12C[C@H](O)[C@H]3[C@@H](CCC4=CC(=O)CC[C@@]43C)[C@@H]1CC[C@@H]2C(=O)CO | – | inactive
CCCCC(CC)CN1C(=O)C2C3C=CC(C3)C2C1=O (stereo not given) | 43 µM (active) | –
CCCOC(=O)c1ccc(C(=O)OCCC)nc1 | – | inactive
CSC(=O)c1cccc2nnsc12 | – | inactive
CC(=O)[C@H]1CC[C@H]2[C@@H]3CCC4=CC(=O)CC[C@]4(C)[C@H]3CC[C@]12C | 25.7 µM (active) | –
CCCCOC(=O)C(C)Oc1ccc(Oc2ccc(C(F)(F)F)cn2)cc1 (stereo not given) | – | inactive
COC(=O)c1ccc(I)cc1S(=O)(=O)NC(=O)Nc1nc(C)nc(OC)n1 | – | inactive
CCOC(=O)C(C)Oc1ccc(Oc2cnc3cc(Cl)ccc3n2)cc1 (stereo not given) | 20 µM (active) | –
N#CSCSc1nc2ccccc2s1 | 81.2 µM (active) | –
CC1(C)C(C=C(Cl)Cl)C1C(=O)OCc1cccc(Oc2ccccc2)c1 (stereo not given) | 26.2 µM (active) | –
CCCN(CCC)c1c([N+](=O)[O-])cc(C(F)(F)F)c(N)c1[N+](=O)[O-] | 16.2 µM (active) | –
O=C(c1ccccc1)C1CCCCC1 | – | inactive
CC(C)(C)[C@@H](O)[C@@H](Cc1ccc(Cl)cc1)n1cncn1 | 50 µM (active) | –
O=C(O)C1(C(=O)Nc2ccc(Cl)cc2Cl)CC1 | 63.5 µM (active) | –
c1ccc(Nc2ccccc2)cc1 | – | inactive
CC(=O)S[C@@H]1CC2=CC(=O)CC[C@]2(C)[C@H]2CC[C@@]3(C)[C@@H](CC[C@@]34CCC(=O)O4)[C@H]12 | 63 µM (active) | –
CCOC(=O)COc1cc(-n2ncc(C(F)(F)F)c(C)c2=O)c(F)cc1Cl | – | inactive
O=C(O)c1ccccc1 | – | inactive
CCNc1nc(N)nc(Cl)n1 | 50 µM (active) | –

SMILES | AC50 | outcome
COCCO | – | inactive
CCCCOCCOCCOCc1cc2c(cc1CCC)OCO2 | 14 µM (active) | –
CCSC(=O)N(CC(C)C)CC(C)C | – | inactive
CN(C)C(=O)Nc1ccc(Cl)c(Cl)c1 | 63 µM (active) | –
CCCN(CCC)C(=O)SCC | – | inactive
CCOC(=O)c1ccc(O)cc1 | – | inactive
C#CCOC(=O)[C@@H](C)Oc1ccc(Oc2ncc(Cl)cc2F)cc1 | – | inactive
CCCCC(CC)COC(=O)c1ccccc1C(=O)O (stereo not given) | 76.7 µM (active) | –
CCN(Cc1c(F)cccc1Cl)c1c([N+](=O)[O-])cc(C(F)(F)F)cc1[N+](=O)[O-] | 40.9 µM (active) | –
CC(C)CCCCCCc1ccc(O)cc1 | – | inactive
CC(C)(c1ccc(O)cc1)c1ccc(O)cc1 | – | inactive
CCCCCCC(C)OC(=O)COc1nc(F)c(Cl)c(N)c1Cl (stereo not given) | – | inactive
CCCCCOC(=O)COc1cc(N2C(=O)C3=C(CCCC3)C2=O)c(F)cc1Cl | – | inactive
CCOC(=O)C(C)Oc1ccc(Oc2nc3ccc(Cl)cc3o2)cc1 (stereo not given) | 35.6 µM (active) | –
S=C([S-])NCCNC(=S)[S-].[Mn+2] | 3.82 µM (active) | –
N[C@@H](Cc1cc(I)c(Oc2ccc(O)c(I)c2)c(I)c1)C(=O)O | 0.00253 µM (active) | –
c1ccc2[nH]c(-c3cscn3)nc2c1 | 50 µM (active) | –
C[C@]12CC[C@@H]3c4ccc(O)cc4C[C@@H](CCCCCCCCCS(=O)CCCC(F)(F)C(F)(F)F)[C@H]3[C@@H]1CC[C@@H]2O (stereo not given in full) | 20.2 µM (active) | –
CCOC(=O)NCCOc1ccc(Oc2ccccc2)cc1 | 83.8 µM (active) | –
S=C(S)NCCNC(=S)S.[Mn+2].[S-]C([S-])=NCCN=C([S-])[S-].[Zn+2] | 1.21 µM (active) and 1.4 µM (active) and 1.62 µM (active) | –
